From the supplement of paper PMC3545927
This is one part of the list. The true hit rate is not given.

Molecular target: furin, P09958
Test: furin cleavage Z-score vs untreated control; higher = more cleavage, active = 3.5 or more, inactive = 1 or less, 8 variable residues between constant flanks
How it was run: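 Peptides 8 residues long, fused to a cDNA oligonucleotide, were fixed to magnetic beads by the N-terminus and exposed to purified furin. The 0.01 ml reactions contained 50 mM HEPES pH 7.5 with CaCl2 and NaCl at 1:10 enzyme:substrate and ran 7.5, 15 or 30 min. For the cleavage Z-score, log counts of sequenced released DNA were compared with furin-free reactions, lowess-adjusted and scaled by median absolute deviation.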

furin, P09958, sequence (P09958 whole entry): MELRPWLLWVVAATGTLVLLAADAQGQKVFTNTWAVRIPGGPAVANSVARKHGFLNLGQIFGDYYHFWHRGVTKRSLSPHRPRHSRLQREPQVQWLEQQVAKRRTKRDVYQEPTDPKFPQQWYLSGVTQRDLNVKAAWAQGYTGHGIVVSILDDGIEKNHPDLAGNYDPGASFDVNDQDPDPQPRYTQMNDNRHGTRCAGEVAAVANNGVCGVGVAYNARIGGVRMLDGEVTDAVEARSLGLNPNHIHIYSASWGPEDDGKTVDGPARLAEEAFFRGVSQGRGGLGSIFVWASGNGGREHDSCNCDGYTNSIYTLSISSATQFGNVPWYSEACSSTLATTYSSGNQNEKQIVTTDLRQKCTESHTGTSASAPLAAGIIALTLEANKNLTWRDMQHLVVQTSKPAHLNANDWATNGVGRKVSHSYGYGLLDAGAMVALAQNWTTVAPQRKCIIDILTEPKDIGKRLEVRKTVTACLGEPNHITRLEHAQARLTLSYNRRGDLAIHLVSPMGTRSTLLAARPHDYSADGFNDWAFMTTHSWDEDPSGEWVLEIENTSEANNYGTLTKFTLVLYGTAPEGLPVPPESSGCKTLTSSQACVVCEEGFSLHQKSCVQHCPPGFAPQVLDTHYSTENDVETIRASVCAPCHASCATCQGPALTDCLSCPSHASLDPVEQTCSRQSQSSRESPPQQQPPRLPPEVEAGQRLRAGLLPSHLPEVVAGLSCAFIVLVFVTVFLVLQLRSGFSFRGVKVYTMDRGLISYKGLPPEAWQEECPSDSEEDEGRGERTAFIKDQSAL

| Sequence | furin cleavage Z-score (7.5 min) | furin cleavage Z-score (15 min) | furin cleavage Z-score (30 min) |
| --- | --- | --- | --- |
| CAVVCESMSYAGNASASA [HC93] | 1.27 | 1.17 | 0.112 (inactive) |
| CAGLPVCQDHAGNASASA [HC934] | -1.12 (inactive) | -0.715 (inactive) | -0.789 (inactive) |
| CAMEECSQHVAGNASASA [HC1770] | 0.37 (inactive) | -0.816 (inactive) | 0.885 (inactive) |
| CAGLAGAAIGAGNASASA [HC1077] | 0.0949 (inactive) | -0.583 (inactive) | -1.05 (inactive) |
| CATTPCSGSRAGNASASA [HC1933] | -1.1 (inactive) | 1.02 | 0.7 (inactive) |
| CAEWVVCCSMAGNASASA [HC2128] | -0.594 (inactive) | 0.0553 (inactive) | 0.122 (inactive) |
| CARKRRGGPSAGNASASA [FS-2564] | 3.55 (active) | 5.66 (active) | 4.4 (active) |
| CARKHPDATYAGNASASA [HC454] | -0.794 (inactive) | -0.15 (inactive) | -3 (inactive) |
| CARKRRCSLSAGNASASA [FS-1829] | 4.81 (active) | 7.32 (active) | 6.54 (active) |
| CARKRRTGFGAGNASASA [FS-2978] | -1.31 (inactive) | 1.08 | 1.25 |
| CARKRRTATYAGNASASA [FS-2977] | 4.55 (active) | 6.85 (active) | 6.75 (active) |
| CANKRRGGTAAGNASASA [WN5] | -0.513 (inactive) | -0.365 (inactive) | 0.516 (inactive) |
